# LASV entry inh – blocks Lassa virus binding to or entry into cells. Lassa virus pseudotype entry inhibition, cell reporter. 300,000 compounds, 1.2% hits. AID 540256. Potency, µM (titrated, usually from 37.9 µM), for the others: at the top dose activity change, negative = inhibition, usual class: inhibitors; calls by dose curve; tested in HEK293 cells; further: potency means the concentration at half of the fitted maximal effect; nearly all actives have a fitted effect of over 50% in size
# MARV entry inh – blocks Marburg virus binding to or entry into cells; AID 540276; Potency, µM (doses to about 37.8 µM), for the others: at the top dose activity change, negative = inhibition, hits mostly inhibitors; Marburg virus pseudotyped entry inhibition, cell reporter; 300,000 compounds, 1.8% hits; calls by dose curve; tested in HEK293 cells; further: potency means the concentration at half of the fitted maximal effect
# HCV inhibitor – blocks hepatitis C virus; Huh7.5.1 HCVcc-Cre infection, luciferase reporter, 44 h; Potency, µM (highest dose often 41.8 µM), for the others: at the highest dose activity change, negative = inhibition, actives largely listed as inhibitors; 340,000 compounds, 3.4% hits; active means well fitted inhibition curve with a large enough effect; inconclusive means small, poorly fitted or top-dose-only effect, or another doubt; inactive means no such curve, though single readings can be large or run the other way; further: potency means the concentration at half of the fitted maximal effect
#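 Infectious HCV cell culture screen: compound-treated cells (1,000/well, pre-plated 4 h) are infected with HCVcc-Cre at roughly 0.5 moi and grown 44 h. Infection is quantified by luciferase signal after 15 min substrate incubation at room temperature.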
# FMDV antiviral – foot and mouth disease virus antiviral activity; FMDV antiviral cell-based qHTS; Potency, µM (titrated, usually from 57.9 µM), without a hit: at the highest dose activity change, negative = inhibition, hits mostly inhibitors; 410,000 compounds, 1.2% hits; AID 1159524; calls by dose curve; tested in HEK293T cells; further: read-out not given here; potency means the concentration at half of the fitted maximal effect; nearly all actives have a fitted effect of over 45% in size
# HCMV antiviral – human cytomegalovirus inhibition; HFF cells, HCMV-luciferase reporter, 72 h; active compounds read low; activity change, negative = inhibition, % at 57.5 µM; AID 1259415; 410,000 compounds, 4.5% hits; in the data active means activity change below about -60%; inconclusive means no clear call, values can overlap the other calls; inactive means above about -39%
#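 Cell-based, HFFs, 1000 cells/well, 16 h 37C; cpds in DMSO + HCMV-luc, MOI 1 PFU/cell; 72 h 37C; OneGlo luminescence after 5 min RT; norm. to buffer vs Salinomycin 10uM.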
# * = called active by the depositor; ? = inconclusive; nt = no result given; ! = not confirmed by another sample; [ ] = remark or other dose. Rows were chosen to be rich in hits. Some 7.9% of all compounds tested hit in one or more screens of this group. On the % scale 0 is the no-effect control and ±100 the full control effect.
SMILES,LASV entry inh,MARV entry inh,HCV inhibitor,FMDV antiviral,HCMV antiviral
O=C1NC(=O)N2CCSC2(Cc2ccccc2)N1 (stereo not drawn),10%[46.1 µM],0%,22%,1%,-98*
CCN(CC)S(=O)(=O)c1cccc(C(=O)Nc2nc3cc4c(cc3s2)OCCO4)c1,?,18µM*,2.2µM*,13µM*,-98*
Oc1ccc(Br)cc1-c1cc(-c2ccc(Cl)cc2)n[nH]1,-5%,-22%,10µM*,-12%,-77*
COc1ccc(Cl)cc1NC(=O)c1cc2c(s1)-c1ccccc1OC2,nt,1%[46.1 µM],nt,-12%,-13
Cc1cc(C)c(/C=C/c2onc(C)c2S(=O)(=O)N2CCC(C(=O)NCCc3ccccc3)CC2)c(C)c1,11%[46.1 µM],nt,nt,-28%,93
Cn1c(/C(C#N)=C/C2CC=CCC2)nc2ccccc21 (stereo not drawn),-22%,-28%,5%,nt,-16
CN(C)S(=O)(=O)N1CCc2ccc(NC(=O)c3ccc(C(F)(F)F)cc3)cc2C1,nt,nt,7.9µM*,?,?
Cc1cc(Cl)ccc1NC(=O)C1CCN(S(=O)(=O)c2ccc3[nH]c(=O)ccc3c2)CC1,18%[46.1 µM],nt,nt,-18%,2
Cc1c([C@@H](Nc2ccccn2)c2ccccc2)c(=O)n(-c2ccccc2)n1C,nt,22%,nt,nt,nt
CN(C)CC1CCC/C(=C/c2ccc(Cl)cc2)C1=O (stereo not drawn),?,-3%,?,40µM*,1
CCOC(=O)c1cc(CC)sc1NC(=O)COC(=O)C1CCC1,nt,nt,?,-1%,-6
CC1(C(=O)Nc2nccs2)CCN1C(=O)CC(c1ccccc1)c1ccccc1 (stereo not drawn),nt,nt,nt,0%,-102*
COc1cccc(C(=O)NCc2nc(-c3cccc(NC(=O)c4ccoc4C)c3)oc2C)c1OC,nt,nt,nt,20µM*,nt
CCOc1cc(/C=C/C(=O)c2ccc3c(c2)OCCO3)ccc1OCC(=O)N(C)C,nt,?,?,14µM*,-77*
COc1ccccc1/C=N/NC(=O)c1c(-c2ccccc2)noc1C,12%[46.1 µM],1%[46.1 µM],10%,25%,-24
CC(=O)/C(C#N)=C1\NC(=O)C(Cc2ccc(F)cc2)S1 (stereo not drawn),?,?,-4%,-6%,-83*
CCOC(=O)c1c(Nc2ccc(Cl)cc2)sc(/C=C2\C=Nc3ccccc32)c1O,-26%,?,?,7%,-73*!
COc1cccc(NC(=O)CSc2nc(=O)n(CCN(C)C)c3c2CCCC3)c1,-4%,-27%,-14%,-1%,-14
C/C(CCc1ccc2c(c1)OCO2)=N\NC(=S)NC(C)C,nt,nt,-7%,0%,-36
Cc1cc(C)n2c(Nc3ccccc3)c(-c3ccccc3)nc2n1,-10%[46.1 µM],-11%[46.1 µM],nt,0%,5
Fc1ccc(Nc2nc(Nc3ccc(F)cc3)nc(N3CCOCC3)n2)cc1,25%[46.1 µM],?,nt,?,-10
CCn1c(SCc2ccc(C#N)cc2)nnc1-c1ccc(S(=O)(=O)N2CCCCC2)cc1,?,-18%,7.9µM*,?,-70*
CCOC(=O)c1c(-c2ccccc2)csc1NC(=O)CSc1nc(N)cc(N)n1,-2%,?,13µM*,18µM*,-67*
Cc1ccccc1CNC(=O)C1CCCN(c2nnc(-n3c(C)ccc3C)s2)C1 (stereo not drawn),5%[46.1 µM],4%[46.1 µM],nt,-12%,-35
CCCC1/C(=N/O)CC(c2ccccc2)NC1c1ccccc1 (stereo not drawn),-30%[46.1 µM],?,-14%,?,-101*
SMILES,LASV entry inh,MARV entry inh,HCV inhibitor,FMDV antiviral,HCMV antiviral
CCc1ccccc1NC(=O)c1ccc2c(O)c(S(=O)(=O)c3ccccc3)c(=O)[nH]c2c1,0%[46.1 µM],nt,nt,9%,-5
CC(=O)Nc1ccccc1-c1nc(CNC(=O)c2cc(C)ccc2C)c(C)o1,nt,nt,nt,-8%,nt
CCC(Sc1nc2ccccc2c2nc(CCc3c(C)n[nH]c3C)nn12)C(=O)Nc1ccccc1F (stereo not drawn),-1%[46.1 µM],nt,nt,-20%,-2
COc1ccc(-c2cc(C(=O)Nc3c(C(=O)c4ccc(C)cc4)oc4ccccc34)no2)cc1,-1%[46.1 µM],20%[46.1 µM],nt,-11%,27
Cc1ccc(CCNC(=O)c2ccc(CSc3nc4ccncc4n3Cc3ccc(F)cc3)cc2)cc1,nt,?,nt,?,-70*
Cc1cc(C)n2nc(SCC(=O)c3cc(C)n(CC4CCCO4)c3C)nc2n1 (stereo not drawn),-27%,15%[46.1 µM],?,?,-70*
Cc1ccc2nc(-c3ccccn3)c(NC3CCCC3)n2c1,?,?,?,-6%,-66*
Cc1ccc(NC(=O)N2CCc3ccccc32)cc1,?,?,?,-55%,124
Cc1ccc(F)cc1NC(=S)NCCc1ccccc1,13%,-16%,10µM*,6%,-38
O=C(CS(=O)(=O)Cc1ccccc1)Nc1ccccn1,-5%,15%,-6%,13%,-102*
CC(Sc1ccccc1)C(=O)N1CCN(S(=O)(=O)c2ccccc2C(F)(F)F)CC1 (stereo not drawn),-6%,2%,2%,?,nt
O=C1C(=O)c2c(C(=O)c3ccccc3)coc2-c2ccccc21,?,?,11µM*,-1%,-93*
CCOC(=O)c1c(C=O)c(C)n(Cc2ccccc2Cl)c1C,2%,11%,?,?,-8
CC(=O)c1ccc(NC(=O)Cn2c(=O)cc(C)c3c(C)nn(-c4cccc(F)c4)c32)cc1,-1%[46.1 µM],nt,nt,7%,4
CCOC(=O)CC(=O)CSc1nc(C)cc(C)c1C#N,-2%,0%[46.1 µM],5%,0%,0
COc1ccc(NS(=O)(=O)c2cc(NC(=O)C3CC3)ccc2N2CCOCC2)cc1,?,-20%,-24%,95%,?
Cc1nc(-c2ccccc2)sc1CCNS(=O)(=O)c1ccccc1,?,nt,nt,41%,-3
O=C(CN1CCCC1)Nc1ccc(OCc2ccccc2)cc1,nt,nt,10µM*,20%,46
O=S(=O)(c1ccc(SCCOc2ccccc2)nc1)N1CCCC1,nt,nt,?,-24%,-9
O=C(c1ccc(S(=O)(=O)Nc2ccc(F)cc2)cc1)N1CCN(C(=O)c2ccco2)CC1,-25%,?,-20%,0%,-69*
CN(C)c1ccc(C2NC(=O)c3ccccc3N2)cc1 (stereo not drawn),?,10µM*,?,21%,12
OCCCCCN=c1cc(-c2ccccc2)oc2ccc(Cl)cc12,?,?,?,12%,-62*
O=C(NCCOc1ccccc1)c1ccccc1Cl,?,?,1%,5%,?
CCOC(=O)c1c(NC(=O)CSc2cn(CCNC(=O)c3ccc(OC)cc3)c3ccccc23)sc2c1CCCC2,-1%[46.1 µM],4%[46.1 µM],nt,-25%,-19
O=C(NCc1cccs1)Nc1cccc(Cl)c1,3%,-8%[46.1 µM],-14%,70%,18
